# Test results as given in ChEMBL document CHEMBL1961873, “Compounds: GSK PKIS; Assays: Nanosyn kinase panel” (2012).
# Tests used:
# [1] = target: Sphingosine kinase 1 (Homo sapiens) (UniProt Q9NYA1); conditions: at 1 µM;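 note: mean SPHK1 inhibition value reported from the GSK PKIS kinase panel screen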
# [2] = target: T1, Sphingosine kinase 2 (Homo sapiens) (UniProt Q9NRA0); conditions: at 0.1 µM
# T1 sequence (whole entry): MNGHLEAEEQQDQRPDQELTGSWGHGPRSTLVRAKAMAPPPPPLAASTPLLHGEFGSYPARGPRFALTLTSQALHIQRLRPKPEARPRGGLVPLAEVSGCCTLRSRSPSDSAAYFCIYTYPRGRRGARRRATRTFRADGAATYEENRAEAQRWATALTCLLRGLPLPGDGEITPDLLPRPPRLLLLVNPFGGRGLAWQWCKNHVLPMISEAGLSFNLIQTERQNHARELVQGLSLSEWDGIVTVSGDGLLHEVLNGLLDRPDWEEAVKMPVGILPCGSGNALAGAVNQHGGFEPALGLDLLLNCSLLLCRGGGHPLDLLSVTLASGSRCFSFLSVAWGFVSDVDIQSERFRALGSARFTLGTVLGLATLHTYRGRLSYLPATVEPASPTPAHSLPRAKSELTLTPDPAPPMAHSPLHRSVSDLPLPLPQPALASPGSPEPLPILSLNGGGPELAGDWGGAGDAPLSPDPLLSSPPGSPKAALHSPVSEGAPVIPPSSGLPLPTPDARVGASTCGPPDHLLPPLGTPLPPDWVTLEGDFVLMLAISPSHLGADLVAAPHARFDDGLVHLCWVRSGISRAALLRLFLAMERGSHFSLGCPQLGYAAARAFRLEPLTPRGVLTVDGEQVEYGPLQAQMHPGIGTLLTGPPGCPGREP
# [3] = target: T1, Sphingosine kinase 2 (Homo sapiens); conditions: at 1 µM
# [4] = target: Casein kinase II subunit alpha (Homo sapiens) (UniProt P68400); conditions: at 0.1 µM
# Sequence of Casein kinase II subunit alpha (Homo sapiens) (P68400 whole entry, looked up): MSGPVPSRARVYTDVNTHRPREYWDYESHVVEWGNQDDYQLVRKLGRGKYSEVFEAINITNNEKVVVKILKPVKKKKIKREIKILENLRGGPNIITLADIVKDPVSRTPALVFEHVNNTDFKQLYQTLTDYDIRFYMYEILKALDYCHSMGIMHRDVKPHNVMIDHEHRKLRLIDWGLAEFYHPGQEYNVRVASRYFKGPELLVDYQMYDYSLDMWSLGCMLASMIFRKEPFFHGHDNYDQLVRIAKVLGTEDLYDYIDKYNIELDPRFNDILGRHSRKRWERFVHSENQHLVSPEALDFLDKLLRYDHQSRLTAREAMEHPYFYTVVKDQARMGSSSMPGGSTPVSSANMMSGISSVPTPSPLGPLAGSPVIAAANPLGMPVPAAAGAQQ
# [5] = target: Casein kinase II subunit alpha (Homo sapiens) (UniProt P68400); conditions: at 1 µM
# [6] = target: T2, Inhibitor of nuclear factor kappa-B kinase subunit alpha (Homo sapiens) (UniProt O15111); conditions: at 0.1 µM
# T2 sequence (whole entry): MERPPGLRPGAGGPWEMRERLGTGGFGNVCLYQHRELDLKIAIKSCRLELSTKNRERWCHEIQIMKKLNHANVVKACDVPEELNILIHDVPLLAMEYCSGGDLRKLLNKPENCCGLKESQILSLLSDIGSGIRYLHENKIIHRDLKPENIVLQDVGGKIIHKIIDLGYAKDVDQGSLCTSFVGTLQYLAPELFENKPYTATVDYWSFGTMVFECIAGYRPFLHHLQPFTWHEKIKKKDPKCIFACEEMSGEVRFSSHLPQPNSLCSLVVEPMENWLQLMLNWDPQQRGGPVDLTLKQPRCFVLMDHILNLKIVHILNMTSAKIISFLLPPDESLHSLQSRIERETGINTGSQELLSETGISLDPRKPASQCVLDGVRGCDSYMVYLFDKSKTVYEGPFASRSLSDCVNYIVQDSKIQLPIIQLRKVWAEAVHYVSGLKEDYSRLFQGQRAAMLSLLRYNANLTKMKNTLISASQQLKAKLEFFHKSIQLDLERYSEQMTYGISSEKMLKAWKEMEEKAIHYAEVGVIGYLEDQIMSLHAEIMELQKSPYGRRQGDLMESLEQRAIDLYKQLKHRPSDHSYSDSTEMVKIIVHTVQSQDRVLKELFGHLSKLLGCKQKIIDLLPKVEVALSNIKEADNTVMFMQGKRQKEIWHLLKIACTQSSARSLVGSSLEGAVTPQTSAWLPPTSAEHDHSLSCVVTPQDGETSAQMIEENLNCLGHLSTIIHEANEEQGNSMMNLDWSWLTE
# [7] = target: T2, Inhibitor of nuclear factor kappa-B kinase subunit alpha (Homo sapiens); conditions: at 1 µM
# [8] = target: T3, Inhibitor of nuclear factor kappa-B kinase subunit beta (Homo sapiens) (UniProt O14920); conditions: at 0.1 µM
# T3 sequence (whole entry): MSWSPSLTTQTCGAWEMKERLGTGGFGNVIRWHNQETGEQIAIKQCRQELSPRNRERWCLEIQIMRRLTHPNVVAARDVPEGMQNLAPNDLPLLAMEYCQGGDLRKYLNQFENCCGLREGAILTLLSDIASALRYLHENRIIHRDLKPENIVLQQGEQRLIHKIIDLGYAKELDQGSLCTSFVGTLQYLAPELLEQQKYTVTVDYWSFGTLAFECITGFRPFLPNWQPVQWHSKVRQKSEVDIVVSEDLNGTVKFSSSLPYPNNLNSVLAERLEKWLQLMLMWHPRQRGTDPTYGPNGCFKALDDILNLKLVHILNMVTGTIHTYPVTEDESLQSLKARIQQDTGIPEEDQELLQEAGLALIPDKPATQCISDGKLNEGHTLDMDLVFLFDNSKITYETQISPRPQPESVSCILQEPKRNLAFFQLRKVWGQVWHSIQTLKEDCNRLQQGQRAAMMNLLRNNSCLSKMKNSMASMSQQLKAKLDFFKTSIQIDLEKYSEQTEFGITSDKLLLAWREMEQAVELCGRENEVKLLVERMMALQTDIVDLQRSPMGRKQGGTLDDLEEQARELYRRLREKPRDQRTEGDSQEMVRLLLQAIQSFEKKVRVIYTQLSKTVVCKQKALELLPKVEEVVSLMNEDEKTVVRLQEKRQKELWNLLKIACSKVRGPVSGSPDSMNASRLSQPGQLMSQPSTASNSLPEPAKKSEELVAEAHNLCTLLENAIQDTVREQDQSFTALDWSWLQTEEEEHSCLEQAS
# [9] = target: T3, Inhibitor of nuclear factor kappa-B kinase subunit beta (Homo sapiens); conditions: at 1 µM
# [10] = target: T4, Inhibitor of nuclear factor kappa-B kinase subunit epsilon (Homo sapiens) (UniProt Q14164); conditions: at 0.1 µM
# T4 sequence (whole entry): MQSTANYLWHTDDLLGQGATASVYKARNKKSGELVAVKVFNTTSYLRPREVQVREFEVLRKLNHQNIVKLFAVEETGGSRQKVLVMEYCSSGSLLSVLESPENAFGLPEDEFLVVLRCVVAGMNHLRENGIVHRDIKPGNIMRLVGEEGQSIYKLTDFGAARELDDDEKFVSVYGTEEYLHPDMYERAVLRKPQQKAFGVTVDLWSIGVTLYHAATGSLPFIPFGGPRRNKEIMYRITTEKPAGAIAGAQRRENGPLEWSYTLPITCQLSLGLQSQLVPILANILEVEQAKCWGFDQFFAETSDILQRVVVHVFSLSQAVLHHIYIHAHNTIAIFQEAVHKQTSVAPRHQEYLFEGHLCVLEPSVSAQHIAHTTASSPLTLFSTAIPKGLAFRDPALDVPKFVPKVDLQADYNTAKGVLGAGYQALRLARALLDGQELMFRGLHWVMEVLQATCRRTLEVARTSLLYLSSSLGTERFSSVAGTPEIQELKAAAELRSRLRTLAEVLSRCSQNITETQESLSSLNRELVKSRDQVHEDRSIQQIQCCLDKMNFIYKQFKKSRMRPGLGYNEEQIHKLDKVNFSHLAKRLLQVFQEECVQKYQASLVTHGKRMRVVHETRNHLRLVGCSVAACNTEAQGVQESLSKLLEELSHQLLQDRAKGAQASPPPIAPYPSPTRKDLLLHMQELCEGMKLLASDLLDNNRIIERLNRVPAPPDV
# [11] = target: T4, Inhibitor of nuclear factor kappa-B kinase subunit epsilon (Homo sapiens); conditions: at 1 µM
# [12] = target: T5, Serine/threonine-protein kinase Nek1 (Homo sapiens) (UniProt Q96PY6); conditions: at 0.1 µM
# T5 sequence (whole entry): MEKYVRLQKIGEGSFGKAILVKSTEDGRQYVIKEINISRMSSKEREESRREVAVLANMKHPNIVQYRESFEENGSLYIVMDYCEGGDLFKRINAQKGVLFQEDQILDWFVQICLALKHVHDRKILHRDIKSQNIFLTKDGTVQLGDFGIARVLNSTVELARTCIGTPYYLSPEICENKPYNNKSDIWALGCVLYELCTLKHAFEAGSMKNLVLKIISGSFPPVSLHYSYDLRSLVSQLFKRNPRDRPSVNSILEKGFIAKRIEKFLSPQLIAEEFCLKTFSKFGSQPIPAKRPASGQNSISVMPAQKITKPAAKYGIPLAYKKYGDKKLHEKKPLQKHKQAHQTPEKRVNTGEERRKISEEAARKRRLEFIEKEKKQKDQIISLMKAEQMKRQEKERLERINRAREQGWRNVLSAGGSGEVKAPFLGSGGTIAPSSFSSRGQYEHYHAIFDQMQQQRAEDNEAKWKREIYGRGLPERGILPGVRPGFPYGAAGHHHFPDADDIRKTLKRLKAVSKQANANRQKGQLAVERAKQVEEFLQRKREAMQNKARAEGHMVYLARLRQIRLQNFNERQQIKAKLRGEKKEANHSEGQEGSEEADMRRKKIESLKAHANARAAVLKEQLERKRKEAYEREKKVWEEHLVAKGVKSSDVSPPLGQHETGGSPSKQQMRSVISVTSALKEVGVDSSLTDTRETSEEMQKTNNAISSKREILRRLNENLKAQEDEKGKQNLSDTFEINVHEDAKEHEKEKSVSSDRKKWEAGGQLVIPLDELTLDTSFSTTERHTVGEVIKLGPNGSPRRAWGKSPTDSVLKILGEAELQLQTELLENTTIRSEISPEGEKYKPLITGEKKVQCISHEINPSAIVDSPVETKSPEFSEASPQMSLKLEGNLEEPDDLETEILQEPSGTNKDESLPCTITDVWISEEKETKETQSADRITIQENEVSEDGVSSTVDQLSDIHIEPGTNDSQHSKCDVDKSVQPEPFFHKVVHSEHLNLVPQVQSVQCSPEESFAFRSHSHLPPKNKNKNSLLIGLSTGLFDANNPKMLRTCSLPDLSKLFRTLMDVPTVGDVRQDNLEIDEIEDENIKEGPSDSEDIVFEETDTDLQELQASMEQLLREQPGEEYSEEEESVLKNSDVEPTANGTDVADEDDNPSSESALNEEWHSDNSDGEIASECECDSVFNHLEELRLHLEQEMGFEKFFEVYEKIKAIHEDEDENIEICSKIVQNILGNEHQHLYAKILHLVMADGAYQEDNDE
# [13] = target: T5, Serine/threonine-protein kinase Nek1 (Homo sapiens); conditions: at 1 µM
# [14] = target: T6, Serine/threonine-protein kinase Nek2 (Homo sapiens) (UniProt P51955); conditions: at 0.1 µM
# T6 sequence (whole entry): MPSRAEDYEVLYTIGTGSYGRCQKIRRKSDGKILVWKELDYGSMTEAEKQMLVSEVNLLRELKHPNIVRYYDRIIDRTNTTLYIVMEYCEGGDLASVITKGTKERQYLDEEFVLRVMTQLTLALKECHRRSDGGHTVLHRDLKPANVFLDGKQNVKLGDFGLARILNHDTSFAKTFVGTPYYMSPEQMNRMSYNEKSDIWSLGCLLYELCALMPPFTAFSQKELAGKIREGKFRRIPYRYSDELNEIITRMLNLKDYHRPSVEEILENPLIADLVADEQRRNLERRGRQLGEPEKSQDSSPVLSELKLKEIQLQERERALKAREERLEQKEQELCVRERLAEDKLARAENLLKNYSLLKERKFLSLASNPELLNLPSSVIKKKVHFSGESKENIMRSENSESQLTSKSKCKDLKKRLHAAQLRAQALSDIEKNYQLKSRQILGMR
# [15] = target: T6, Serine/threonine-protein kinase Nek2 (Homo sapiens); conditions: at 1 µM
# [16] = target: Serine/threonine-protein kinase Nek6 (Homo sapiens) (UniProt Q9HC98); conditions: at 0.1 µM
# Sequence of Serine/threonine-protein kinase Nek6 (Homo sapiens) (Q9HC98 whole entry): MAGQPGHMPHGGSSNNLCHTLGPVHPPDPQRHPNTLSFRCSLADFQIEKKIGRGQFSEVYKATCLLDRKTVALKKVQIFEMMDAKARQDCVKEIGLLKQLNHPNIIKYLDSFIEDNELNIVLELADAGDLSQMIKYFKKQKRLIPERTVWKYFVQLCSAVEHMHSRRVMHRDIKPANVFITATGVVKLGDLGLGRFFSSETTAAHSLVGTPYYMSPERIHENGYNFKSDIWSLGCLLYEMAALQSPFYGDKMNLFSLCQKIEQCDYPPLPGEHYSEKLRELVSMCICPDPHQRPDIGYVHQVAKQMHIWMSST
# [17] = target: Serine/threonine-protein kinase Nek6 (Homo sapiens) (UniProt Q9HC98); conditions: at 1 µM
# [18] = target: Serine/threonine-protein kinase Nek7 (Homo sapiens) (UniProt Q8TDX7); conditions: at 0.1 µM
# Sequence of Serine/threonine-protein kinase Nek7 (Homo sapiens) (Q8TDX7 whole entry, looked up): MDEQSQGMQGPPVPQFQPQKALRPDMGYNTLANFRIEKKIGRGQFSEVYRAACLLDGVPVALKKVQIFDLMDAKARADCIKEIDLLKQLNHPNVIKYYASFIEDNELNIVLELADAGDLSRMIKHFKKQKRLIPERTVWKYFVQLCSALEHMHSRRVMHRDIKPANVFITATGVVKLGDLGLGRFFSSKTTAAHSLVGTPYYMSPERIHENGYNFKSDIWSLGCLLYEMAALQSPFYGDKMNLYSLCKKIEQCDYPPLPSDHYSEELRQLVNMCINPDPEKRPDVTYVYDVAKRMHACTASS
# [19] = target: Serine/threonine-protein kinase Nek7 (Homo sapiens) (UniProt Q8TDX7); conditions: at 1 µM
# [20] = target: T7, Serine/threonine-protein kinase Nek9 (Homo sapiens) (UniProt Q8TD19); conditions: at 0.1 µM;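 note: reported value is the mean percent inhibition of NEK9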
# T7 sequence (whole entry): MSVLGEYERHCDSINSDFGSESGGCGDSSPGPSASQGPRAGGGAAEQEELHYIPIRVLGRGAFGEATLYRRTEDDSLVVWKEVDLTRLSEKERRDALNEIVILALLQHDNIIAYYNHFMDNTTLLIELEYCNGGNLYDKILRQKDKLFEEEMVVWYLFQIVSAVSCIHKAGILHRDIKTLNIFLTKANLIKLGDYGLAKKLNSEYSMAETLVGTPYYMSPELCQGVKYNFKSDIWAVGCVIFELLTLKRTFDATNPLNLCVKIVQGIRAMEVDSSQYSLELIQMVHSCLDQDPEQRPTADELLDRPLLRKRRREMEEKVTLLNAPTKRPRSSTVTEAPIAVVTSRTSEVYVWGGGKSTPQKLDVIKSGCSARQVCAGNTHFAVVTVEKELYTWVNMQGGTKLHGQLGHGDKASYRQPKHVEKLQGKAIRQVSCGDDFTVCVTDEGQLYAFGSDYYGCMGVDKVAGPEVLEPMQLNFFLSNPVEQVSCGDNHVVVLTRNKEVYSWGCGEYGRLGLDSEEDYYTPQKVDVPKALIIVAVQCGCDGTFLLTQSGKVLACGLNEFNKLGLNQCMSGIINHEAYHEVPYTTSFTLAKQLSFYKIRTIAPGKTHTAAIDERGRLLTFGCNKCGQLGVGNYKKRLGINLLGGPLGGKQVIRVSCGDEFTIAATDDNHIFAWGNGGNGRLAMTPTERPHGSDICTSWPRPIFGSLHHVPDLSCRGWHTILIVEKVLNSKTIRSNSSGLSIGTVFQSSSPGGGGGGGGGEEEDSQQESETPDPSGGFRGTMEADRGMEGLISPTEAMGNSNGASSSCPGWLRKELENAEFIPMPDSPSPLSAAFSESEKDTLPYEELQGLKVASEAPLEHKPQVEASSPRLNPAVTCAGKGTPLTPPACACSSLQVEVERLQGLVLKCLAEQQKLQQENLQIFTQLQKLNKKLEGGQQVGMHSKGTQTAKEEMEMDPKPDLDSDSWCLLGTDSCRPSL
# Sequence of Sphingosine kinase 1 (Homo sapiens) (Q9NYA1 whole entry): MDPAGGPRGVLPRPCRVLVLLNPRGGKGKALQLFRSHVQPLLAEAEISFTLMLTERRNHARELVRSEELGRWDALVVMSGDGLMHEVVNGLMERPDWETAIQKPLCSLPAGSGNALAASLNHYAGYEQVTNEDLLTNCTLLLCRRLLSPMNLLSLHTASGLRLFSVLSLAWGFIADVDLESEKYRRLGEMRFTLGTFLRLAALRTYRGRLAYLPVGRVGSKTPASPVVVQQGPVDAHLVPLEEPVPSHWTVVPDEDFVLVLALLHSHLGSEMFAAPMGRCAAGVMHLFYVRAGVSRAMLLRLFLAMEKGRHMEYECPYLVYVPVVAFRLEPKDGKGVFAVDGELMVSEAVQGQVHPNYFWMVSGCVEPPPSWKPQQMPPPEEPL
Structure (SMILES),inhibition [1] [%],inhibition [2] [%],inhibition [3] [%],inhibition [4] [%],inhibition [5] [%],inhibition [6] [%],inhibition [7] [%],inhibition [8] [%],inhibition [9] [%],inhibition [10] [%],inhibition [11] [%],inhibition [12] [%],inhibition [13] [%],inhibition [14] [%],inhibition [15] [%],inhibition [16] [%],inhibition [17] [%],inhibition [18] [%],inhibition [19] [%],inhibition [20] [%]
COc1ccc(-c2nn3ncccc3c2-c2ccnc(Nc3ccc(Cl)c(C(F)(F)F)c3)n2)cc1,-2.15,-0.61,0.61,2.8,8.2,5.34,3.48,5.25,8.22,4.71,5.7,1.43,2.51,2.35,1.82,3.06,2.55,3.34,3.28,6.79
O=C1NC(=O)C(c2ccc(Cl)cc2)=C1Nc1ccc(Cl)c(C(=O)O)c1,-0.08,2.29,0.32,-0.4,-2.48,11.5,4.5,0.8,-1.44,-4.08,-2.57,-0.84,-2.3,-1.89,-2.45,0.26,2.37,-1.15,-3.67,-5.68
